# The campaign covered roughly 290,000 compounds. About 2,700 (0.93%) were called active. No rule for the calls is given here. The entries come from a sample that favours actives as a whole.
# Target: Eukaryotic translation initiation factor 4H (Homo sapiens) (UniProt Q15056)
# Test: eIF4H binding inhibition – biochemical, uHTS, fluorescence polarization, translation initiation inhibitor project, primary screen (AID 2012);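 also: calls also rest on retests at 20 µM and on dose response follow-up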
# Conditions: eIF4H fluorescence polarization binding assay, stronger effect = higher value
Compound,inhibition (at 35 µM),"inhibition (confirmation average, at 20 µM) [%]"
O=C(CN(C(=O)CCC(=O)Nc1nccs1)c1ccc(F)cc1)NCc1ccc2c(c1)OCO2,-1.4% (inactive),–
COc1ccc(C)cc1-n1nnnc1SCC(=O)c1cc(C)n(Cc2ccco2)c1C,64.8% (active),–
O=C1N/C(=C/c2cccn2-c2ccccc2)C(=O)N1c1cccc(Cl)c1,2.6% (inactive),–
S=C(NCCc1ccccc1)N1CCn2cccc2C1c1ccncc1 (stereo unspecified),8.3% (inactive),–
Oc1ccc(C2Nc3cccc4cccc(c34)N2)cc1,97.3% (active),–
COc1ccccc1OCc1ccc(C(=O)NC(C)c2ccccc2)o1 (stereo unspecified),-6.4% (inactive),–
Fc1cccc(Cl)c1CSc1ccc(-c2ccco2)nn1,49.1% (inactive),–
CN1CCc2c(sc3c2c(NCc2ccco2)nc2nnnn23)C1,68% (active),–
CCn1c(=O)c2ccccc2n(CC(=O)N2CCCc3ccccc32)c1=O,-6.1% (inactive),–
Cc1cccc(NC(=O)Nc2nnc(-c3ccccc3)o2)c1,-0.2% (inactive),–
CN(CC1CCCN(CCc2cccc(C(F)(F)F)c2)C1)C(=O)c1ccc2nc[nH]c2c1 (stereo unspecified),-2% (inactive),–
CSc1ccc(/C=N/N2CCN(Cc3ccccc3Cl)CC2)cc1,0.6% (inactive),–
Cn1c(=O)[nH]c(=O)c2c1nc(N1CCN(C(c3ccccc3)c3ccccc3)CC1)n2CCO,0.3% (inactive),–
Cc1cc(NC(=O)[C@H](C)NC(=O)c2ccco2)ccc1Br,-0.5% (inactive),–
Cc1cccc(NS(=O)(=O)c2ccc(C(=O)NCC(C)(C)N3CCOCC3)cc2)c1C,-0.1% (inactive),–
CN1/C(=c2/s/c(=C3/C(=O)N(c4ccccc4)NC3=Nc3ccccc3)n(C)c2=O)C(C)(C)c2ccccc21,75.5% (active),–
Cc1cc(/C=C2/SC(=O)N(CC(=O)N3CCCC3)C2=O)c(C)n1C,8.5% (inactive),–
N[C@@H](Cc1ccccc1)C(=O)N1CCC(C(=O)NCC(=O)Nc2ccc(F)cc2)CC1,20% (inactive),–
COC(=O)c1cnn2c(C(F)(F)F)cc(-c3ccco3)nc12,-0.4% (inactive),–
NS(=O)(=O)c1ccc(NC(=S)N2CCCC2)cc1,102% (active),104
CCOCCCN(C(=O)Cn1nnc(-c2ccc(OC)c(OC)c2)n1)C(CC)C(=O)NC1CCCC1 (stereo unspecified),-12.4% (active),91
Cc1ccc(CNC(=O)CCS(=O)(=O)c2ccc3c(c2)CC(C)N3C(=O)C2CC2)o1 (stereo unspecified),-4.8% (inactive),–

Compound,inhibition (at 35 µM),"inhibition (confirmation average, at 20 µM) [%]"
CC(=O)c1cnc(SCCN2C(=O)c3ccccc3C2=O)nc1C,-11.9% (inactive),–
CCc1ccc(NC(=O)CN2CCC(C(=O)c3ccc(OC)cc3)CC2)cc1,-2.2% (inactive),–
Cc1cccnc1NC(=O)Cn1c(=O)oc2ccccc21,4.8% (inactive),–
Cc1ccc(CNC(=O)C(=O)c2cn(CC(=O)N3CCOCC3)c3ccccc23)cc1,-6.1% (inactive),–
O=C(N/C(=C\c1ccc([N+](=O)[O-])cc1)C(=O)N1CCOCC1)c1cccc(Br)c1,7.9% (inactive),–
Cc1ccc(Cn2c(C)nc3c(c2=O)c2nc4ccccc4nc2n3Cc2ccco2)cc1,18% (inactive),–
CCOc1cccc(=O)c2c(C)n(CC3CCCO3)c(C)c12 (stereo unspecified),79.5% (active),–
Cc1ccc(NC(=O)CCC(=O)c2ccc(Br)cc2)cc1,-5% (inactive),–
Cc1cccc(NC(=O)c2sc3nc4c(c(-c5ccco5)c3c2N)CCC4)c1,82.9% (active),90.9
CCc1cccc(C)c1NC(=O)CSc1nnc(-c2ccco2)n1N,6.1% (inactive),–
O=C(NC(=S)Nc1ncccn1)c1ccccc1Br,-2% (inactive),–
O=C1OCC2=C1C(c1ccccc1)CC(=O)N2c1cccc(F)c1 (stereo unspecified),4.2% (active),96.6
O=C(NCC(=O)N1CCN(c2ccccc2O)CC1)c1ccc2ccccc2c1,6% (inactive),–
CCN(CC(=O)NCc1cccs1)C(=O)c1cccc(S(=O)(=O)Nc2ccccc2OC)c1,35.7% (active),53.9
COc1ccc(C2NC(=O)c3ccccc3N2)cc1 (stereo unspecified),7.1% (inactive),–
CCN(CC)S(=O)(=O)c1ccc(-c2cn3ccc(C)cc3n2)cc1,1.1% (inactive),–
CC(C)NC(=O)C(=O)N/N=C/c1ccco1,-8.2% (inactive),–
Cc1ccc(-c2n[nH]c(=S)n2/N=C/c2cc3c(cc2[N+](=O)[O-])OCO3)cc1,29.5% (inactive),–
COc1ccc(/C=N/NC(=O)c2cccc(C(F)(F)F)c2)cc1,-2.2% (inactive),–
CCc1nnc(NC(=O)Cc2cccs2)s1,19.2% (inactive),–
COc1cccc(CNS(=O)(=O)c2csc(C(N)=O)c2)c1,5.7% (inactive),–
Nc1nc(-c2ccccc2)cc(-c2ccccc2)n1,0.4% (inactive),–

Compound,inhibition (at 35 µM),"inhibition (confirmation average, at 20 µM) [%]"
CCOc1ccc(NC(=O)c2ccc(NC(=O)C3CCCO3)cc2)cc1 (stereo unspecified),-9.4% (inactive),–
CCc1ccccc1NC(=O)CN(C)C(=O)COc1ccc(C)nc1[N+](=O)[O-],1.9% (inactive),–
O=[N+]([O-])c1ccc(NC(=S)N2CCN(c3ccccn3)CC2)cc1,-4.4% (inactive),–
Cc1ccc(-n2c(C)cc(/C=N/Nc3ccc([N+](=O)[O-])cn3)c2C)c(C)c1,6.6% (inactive),–
Cc1ccc(OCC(=O)NC(C)c2ccccc2)c([N+](=O)[O-])n1 (stereo unspecified),-4.1% (inactive),-2.8
Cc1cc(C)nc(N/N=C/c2ccncc2)n1,-8.8% (inactive),–
COc1ccc(CSc2nnnn2-c2ccc(O)cc2)cc1F,-12% (inactive),–
C=CCNC(=O)CSc1nc2scc(-c3ccco3)c2c(=O)n1CC=C,49.9% (inactive),–
CCN(CC)CCOc1ccc2c(c1)C(=NNC(=O)c1ccccn1)c1cc(OCCN(CC)CC)ccc1-2,-3% (active),83.6
CCc1ccc(Nc2ncc3c(n2)CC(c2ccco2)CC3=O)cc1 (stereo unspecified),-4% (inactive),–
Brc1ccc(CSc2ccc(-c3ccco3)nn2)cc1,61% (inactive),-1.3
COc1cccc(NC(=O)C(=O)c2cn(CC(=O)N3CCOCC3)c3ccccc23)c1,-12.2% (inactive),–
Nc1ncc(CN2CCCC(C(=O)Nc3ccc(-c4ccco4)cc3)C2)cn1 (stereo unspecified),-17.3% (inactive),–
Cc1ccc(Cl)c(OCC(=O)N2CCc3ccccc3C2)c1,-9.4% (inactive),–
COc1ccc(S(=O)(=O)Nc2ccc(F)cc2)c(C)c1C,7.4% (inactive),–
COc1ccc(OC)c(C(O)c2nc3ccccc3n2C)c1 (stereo unspecified),-3.8% (inactive),–
Cc1[nH]n(C(N)=S)c(=O)c1N=Nc1ccc(Cl)cc1Cl,13.7% (inactive),–
CCn1c(/C=C/c2ccc([N+](=O)[O-])o2)nc2ccccc2c1=O,83.6% (active),56.8
CN1/C(=C\C(=O)c2cccnc2Cl)C(C)(C)c2ccccc21,-6.3% (inactive),–
O=C(OCC1O[C@@H](OC(=O)c2cc(O)c(O)c(O)c2)[C@@H](OC(=O)c2cc(O)c(O)c(O)c2)[C@@H](OC(=O)c2cc(O)c(O)c(O)c2)[C@@H]1OC(=O)c1cc(O)c(O)c(O)c1)c1cc(O)c(O)c(O)c1 (stereo partly specified),92% (active),–
O=C(NCCCn1ccnc1)/C(=C\c1ccccc1F)NC(=O)c1ccccc1,-6.4% (inactive),–
CN(C)S(=O)(=O)c1cccc(-c2nn(-c3ccccc3)cc2/C=C2\SC(=S)N(CC(=O)O)C2=O)c1,47.3% (inactive),–

Compound,inhibition (at 35 µM),"inhibition (confirmation average, at 20 µM) [%]"
COc1ccc(CC(=O)N/N=C(\C)c2ccccn2)cc1,7.3% (inactive),–
Cc1cc(NC(=O)CN2CCCC(C)C2)n(-c2nc3ccccc3s2)n1 (stereo unspecified),-0.6% (inactive),–
Cc1ccc(CS(=O)(=O)CCC(=O)NCc2ccc(F)cc2)cc1,-4.5% (inactive),–
O=C(/C=C/c1ccc2c(c1)OCO2)NCc1ccc(F)cc1,4.7% (inactive),–
Cc1nc2ccccc2c(=O)n1Cc1ccc([N+](=O)[O-])cc1,-6.2% (inactive),–
Oc1ccc(-c2cccc(-c3ccc(O)cc3)c2)cc1,2% (inactive),–
CCN1C(=O)/C(=c2\s/c(=C3\Sc4ccccc4N3C)c(=O)n2C)N(C)C1=S,-3% (inactive),–
O=C(CCCN1C(=O)/C(=C/c2ccco2)SC1=S)Nc1ccccc1,77.4% (inactive),3.8
CCC(C(=O)NC1CCCC1)N(C(=O)Cn1nnc(-c2ccc(C)o2)n1)c1ccc(OC)c(OC)c1 (stereo unspecified),5.7% (inactive),–
Cc1cc(C)nc(S/C=C/C(=O)c2ccccc2)n1,-7.4% (inactive),–
Cc1ccc(N=C2NC(=O)/C(=C/C=C/c3ccco3)S2)cc1C,75.9% (active),90.3
CCOc1ccc(N(CC(=O)NCCOc2ccccc2OC)S(=O)(=O)c2ccccc2)cc1,-3.8% (inactive),–
C=CCNc1nnc(SCC(=O)N2CCCCC2)c2ccccc12,85.7% (active),54.5
COc1ccc(Cl)cc1CSc1ncn[nH]1,-9.7% (inactive),–
COc1ccc(Cl)cc1NC(=O)CCS(=O)(=O)c1ccc(Br)cc1,84.2% (active),–
Cc1cccc(NC(=O)c2sc3nc(N4CCOCC4)c4c(c3c2N)CCCC4)c1,-4.2% (inactive),–
CCOC(=O)c1sc2nc(CSc3ccccc3)[nH]c(=O)c2c1C,2.6% (inactive),–
O=C(NC1CCCC1)C(=O)c1c[nH]c2ccccc12,-6.1% (inactive),–
O=C(CN1CCC(NC(=O)Nc2ccccc2)CC1)Nc1cccc([N+](=O)[O-])c1,-3.5% (inactive),–
COCCN1C=C2C(=O)C(C)(OC(=O)C3CCCC3)C(=O)C=C2C=C1c1ccsc1 (stereo unspecified),98.2% (active),–
NC(=O)c1c(NC(=O)CSc2nc(N)cc(=O)[nH]2)sc2c1CCCC2,15.5% (inactive),–
CCN(CC)C(=O)CSC(Nc1cccc(F)c1)=C(C#N)C#N,63% (active),56.7

Compound,inhibition (at 35 µM),"inhibition (confirmation average, at 20 µM) [%]"
COc1ccc(Nc2cc(Cl)ccc2C(=O)O)cn1,96.9% (active),74
O=C(/C=C/c1ccco1)Nc1cccc(-c2nc3ccccc3[nH]2)c1,-7.2% (inactive),–
CO/N=C(\N)c1ccc([N+](=O)[O-])cc1,0.6% (inactive),–
Cc1cccc(NC(=O)/C=C/c2ccc3c(c2)OCO3)n1,-2.1% (inactive),–
Cc1nc(C)c(-c2nnc(-c3cccc(S(=O)(=O)N(C)C)c3)o2)cc1C(=O)NN,-1.3% (inactive),–
Cc1cc2ccccn2c1C(=O)c1cccc(F)c1,-9.7% (inactive),–
Cc1ccc(-c2nn(-c3ccccc3)cc2/C=C2\SC(=S)N(CCCCCC(=O)O)C2=O)o1,78.9% (active),68.5
Cc1cc(/C=C2\SC(=Nc3ccc(N4CCOCC4)cc3)N(C)C2=O)c(C)n1-c1cccnc1,2.5% (inactive),–
COCCCn1c2nc3ccccc3nc2c2c(=O)n(Cc3ccc(Cl)cc3)c(C)nc21,-0.3% (inactive),–
CCOc1ccc(C(=O)Nc2c3c(nn2-c2ccccc2)CS(=O)(=O)C3)cc1,-1.2% (inactive),–
O=C(/C=C/c1ccco1)NC(=S)N1CCCCC1,5.7% (inactive),–
COC(=O)Cc1ccc(NC(=S)NCc2ccc(Cl)cc2)cc1,2% (inactive),–
COc1ccc(-c2csc(Cc3nc(O)cs3)n2)cc1,20.3% (active),82.6
CN(C)S(=O)(=O)c1ccc(N/C=C(\[N+](=O)[O-])S(=O)(=O)c2ccccc2)cc1,-0.3% (inactive),–
O=C1CC(NNc2ccccc2)C(=O)N1c1cccc(Cl)c1 (stereo unspecified),-1.9% (inactive),–
O=C1CC(c2ccccc2)C(=O)N1c1cccc(O)c1 (stereo unspecified),-6.1% (inactive),–
CC(C)CN(CC(C)C)C(=O)CN1c2cccc3cccc(c23)S1(=O)=O,-14.9% (inactive),–
CC(=O)N1CCN(c2ccccc2NC(=S)NC(=O)c2cc3ccccc3o2)CC1,-11.7% (inactive),–
COC(=O)c1ccc(C(=O)NC2CC(C)(C)Cc3c2cnn3-c2ccc(F)cc2)nc1 (stereo unspecified),-3.4% (inactive),–
O=C(Cn1cnc2ccccc21)N/N=C/c1ccco1,69.8% (inactive),2.9
COc1ccc(CN2CC(C(=O)NCCc3ccc(Cl)cc3)CC2=O)cc1 (stereo unspecified),-12.2% (inactive),–

# Reference: PubChem BioAssay AID2012 (Sanford-Burnham Center for Chemical Genomics, 2009)
